Experiment [1] in a line: inhibitors of TNFa-induced NFkB p65 translocation, primary screen, imaging, HUVEC, MLSMR starter and 10KST1 sets (AID 438).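 For inhibition: signal is the nuclear over cytoplasmic p65 intensity ratio per well.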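 Note: compound added about 3h40 before a 20 min TNFalpha stimulation.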 Particulars: HUVEC TNFa-induced p65 nuclear translocation; cell count: measured here: nuclei count (cytotoxicity indicator), at 2.08 µM; inhibition: at 2 µM, stronger effect = higher value, 0% TNFa-plus-vehicle, 100% no-TNFa wells.
Experiment [2] can be described thus: inhibitors of mutant huntingtin aggregation, primary screen, imaging, exon1htt(103Q)mCFP cells, high-content imaging (AID 483;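 active = visual image review flags a hit and inhibition of aggregation exceeds 20%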;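 note: compound exposure lasted 3 days before fixation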;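 for nuclei count: percent of the per-plate median nuclei count of sample wells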). The conditions noted are these: exon1htt(103Q)mCFP cell line, aggregate imaging, at 2 µM; inhibition of aggregation: stronger effect = higher value; nuclei count: measured here: cell count, toxicity.
A short description of experiment [3]: inhibitors of E-selectin induction by TNFa, primary screen, imaging, HUVEC, immunofluorescence, MLSMR starter and 10KST1 sets (AID 487;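 active = visually confirmed hit in the image check and inhibition above 20%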;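 for inhibition: signal is fraction of cell area covered by stained E-selectin grains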;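 for nuclei count: 100% = median nuclei count of all wells on the same plate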). Particulars: HUVEC TNFalpha-induced E-selectin immunofluorescence imaging, at 2 µM; inhibition: stronger effect = higher value; nuclei count: measured here: cell number, toxicity.
Experiment [4] has as its target Voltage-gated potassium channel subunit beta-2 (Rattus norvegicus) (UniProt P62483). The experiment is described as follows: KvBeta enzyme negative modulators, primary screen, biochemical, NADPH fluorescence (AID 622;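 active = fluorescence slope higher than the sample average by over 3 SD, cut at about -0.22 in these data, passing the limit was not always enough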;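 note: slope of raw intensity against log time taken from 70 to 1610 s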). Particulars: recombinant KvBeta, 4-cyanobenzaldehyde reduction, at 10 µM, stronger effect = higher value.
For experiment [5] the target is unchanged. In words: KvBeta positive modulators, primary screen, biochemical, NADPH fluorescence (AID 623;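 active = NADPH fluorescence slope more negative than the mean of all samples by about 3 SD, 99.7% confidence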;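 note: fluorescence intensity change per second fitted from 20 to 320 s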). Particulars: Recombinant KvBeta, NADPH fluorescence decrease slope, 10 min; at 10 µM; stronger effect = lower value.
Experiment [6] deals with Alpha-2C adrenergic receptor (Homo sapiens) (UniProt P18825). In words: modulators of alpha2C/GIRK thallium flux, primary screen, cell-based, HEK293 alpha2C/GIRK1/2 (AID 624;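 active = fluorescence slope after compound addition differing from the mean of all screened samples at 99.7% confidence, in either direction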;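 note: slope of fluorescence ratio to pre-addition baseline per second over 15 to 24 s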). Particulars: thallium flux BTC fluorescence, at 10 µM, actives lie on both sides.
Experiment [7] in a line: inhibitors of Sendai virus-induced IRF3 signaling, primary screen, TLR/RLR signaling modifier project, cell-based, Sendai virus stimulus, luciferase, 10K MLSCN set (AID 602276;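 active = inhibition at or above 50% at 10 µM; inactive = inhibition below 50%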;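 note: firefly luciferase from ISG56 promoter only with Renilla not read in this screen; 0% = Sendai virus plus DMSO and 100% = medium plus DMSO without virus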). The conditions noted are these: HEK293 RL24 IRF3 luciferase reporter, at 10 µM, stronger effect = higher value. (A reporter such as luciferase makes a cellular process visible.)
Experiment [8] is described as follows: inhibitors of poly I:C-induced TLR3 signaling, primary screen, cell-based, poly I:C stimulus, luciferase, 10K MLSCN set (AID 602277;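 active = inhibition of the reporter signal at or above 50%; inactive = inhibition below 50%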). Particulars: HEK293-TLR3 RL24 IRF3 luciferase reporter, at 10 µM, stronger effect = higher value.

Active and inactive are the calls of the source.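 Rule for the calls, unless noted: active = inhibition above 20% together with a positive visual image hit; inconclusive = visual image hit but inhibition not above 20%; inactive = no visual image hit.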

A word on the inhibition: it is the change of the read-out against control, counted positive when it falls.

Sequence of Voltage-gated potassium channel subunit beta-2 (Rattus norvegicus) (P62483 whole entry, looked up): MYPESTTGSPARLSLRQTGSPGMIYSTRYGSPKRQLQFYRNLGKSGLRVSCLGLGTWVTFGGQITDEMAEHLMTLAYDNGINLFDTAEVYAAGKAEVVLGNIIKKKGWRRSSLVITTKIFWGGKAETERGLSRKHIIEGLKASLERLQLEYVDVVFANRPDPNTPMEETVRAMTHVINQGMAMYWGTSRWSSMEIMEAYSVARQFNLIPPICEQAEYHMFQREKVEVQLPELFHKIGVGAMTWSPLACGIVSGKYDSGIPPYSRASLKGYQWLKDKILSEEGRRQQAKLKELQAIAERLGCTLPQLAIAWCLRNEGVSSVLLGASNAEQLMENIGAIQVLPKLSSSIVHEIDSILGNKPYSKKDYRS
Sequence of Alpha-2C adrenergic receptor (Homo sapiens) (P18825 whole entry, looked up): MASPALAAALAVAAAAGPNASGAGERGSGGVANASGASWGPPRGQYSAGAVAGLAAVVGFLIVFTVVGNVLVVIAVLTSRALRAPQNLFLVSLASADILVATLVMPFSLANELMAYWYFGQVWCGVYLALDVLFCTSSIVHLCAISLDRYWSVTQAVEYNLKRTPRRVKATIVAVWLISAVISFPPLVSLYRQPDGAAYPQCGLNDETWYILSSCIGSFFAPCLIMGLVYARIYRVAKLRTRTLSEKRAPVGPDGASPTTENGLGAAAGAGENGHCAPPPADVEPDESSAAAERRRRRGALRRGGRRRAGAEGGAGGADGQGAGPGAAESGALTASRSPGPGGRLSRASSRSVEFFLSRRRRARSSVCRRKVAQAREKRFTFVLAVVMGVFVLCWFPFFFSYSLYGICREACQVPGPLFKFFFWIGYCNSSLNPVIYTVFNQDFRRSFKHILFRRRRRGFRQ

Regarding `O=C(Nc1ncc2c(n1)CC(c1ccccc1)CC2=O)c1ccco1` (centres undefined), the cell count in experiment [1] is 572. In addition, the inhibition in experiment [1] is -8.6% (inactive); in experiment [3], -3.8% (inactive); in experiment [7], 9.1% (inactive); in experiment [8] it was 9.67% (inactive). Also, the inhibition of aggregation in experiment [2] is -5.3% (inactive). The figures for the nuclei count in experiment [2] and in experiment [3] were 99.5% and 86%, respectively. For the same compound, the fluorescence slope in experiment [4] was -0.534 (inactive). For the same compound, in experiment [5], the NADPH fluorescence slope is -5.7e-06 (inactive). Moreover, the slope in experiment [6] was 0.00546 (inactive).
As to `COc1ccc(Cn2nnnc2C(c2cccs2)N2CCOCC2)cc1` (centres undefined), in experiment [1], the cell count is 572. The inhibition was -4.8% (inactive) in experiment [1], -10.4% (inactive) in experiment [3], -1.07% (inactive) in experiment [7] and -0.428% (inactive) in experiment [8]. Further, the inhibition of aggregation in experiment [2] is -10.4% (inactive). Besides, the nuclei count in experiment [2] is 98.8%; in experiment [3] it was 114%. In experiment [4], the fluorescence slope was -0.419 (inactive). Besides, the NADPH fluorescence slope in experiment [5] was 1.2e-06 (inactive). Also, the slope in experiment [6] was 0.00389 (inactive).
Regarding `C=C(C)COc1ccc(-c2n[nH]c(C)c2-c2ccccc2)c(O)c1`, the cell count in experiment [1] worked out at 456. In addition, the inhibition in experiment [1] was -8% (inactive); in experiment [3] it was 0.8% (inactive); in experiment [7], -6.65% (inactive); in experiment [8], 11.2% (inactive). Further, the inhibition of aggregation in experiment [2] is 3.7% (inactive). Moreover, the results for the nuclei count in experiment [2] and in experiment [3] were 99.2% and 81.8%, respectively. In experiment [4], the fluorescence slope was -0.46 (inactive). In addition, in experiment [5], the NADPH fluorescence slope is -3.2e-05 (inactive). Moreover, the slope in experiment [6] is 0.00246 (inactive).
With `Nc1nnn(Cc2ccccc2)n1`, the cell count in experiment [1] was determined as 885. The inhibition in experiment [1] was 8.7% (inactive); in experiment [3], -20.6% (inactive); in experiment [7], 0.136% (inactive); in experiment [8] it was 99.3% (active). The inhibition of aggregation in experiment [2] is 5.4% (inactive). Moreover, the nuclei count in experiment [2] and in experiment [3] was 114% in each case. Besides, the fluorescence slope in experiment [4] is -0.566 (inactive). Further, in experiment [5], the NADPH fluorescence slope was -2.4e-05 (inactive). In experiment [6], the slope is 0.00494 (inactive).
Take `COc1ccc(OC)c(CNC(=O)COc2cc(=O)n(C)c3ccccc23)c1`: in experiment [1], the cell count was 367. For the same compound, the inhibition was 4.3% (inactive) in experiment [1], 18% (inactive) in experiment [3], 6.07% (inactive) in experiment [7] and 6.23% (inactive) in experiment [8]. For the same compound, in experiment [2], the inhibition of aggregation was -8.1% (inactive). Also, the nuclei count came to 105% in experiment [2] and 100% in experiment [3]. Moreover, in experiment [4], the fluorescence slope is -0.349 (inactive). For the same compound, the NADPH fluorescence slope in experiment [5] is -7.1e-06 (inactive). The slope in experiment [6] is 0.00576 (inactive).
`Cn1c(SCC(N)=O)nnc1C1CCN(C(=O)NCc2ccccc2)CC1`: in experiment [1], the cell count amounted to 325. The inhibition was 6.8% (inactive) in experiment [1], -74.7% (inactive) in experiment [3], 5.51% (inactive) in experiment [7] and 21.8% (inactive) in experiment [8]. The inhibition of aggregation in experiment [2] is -6.1% (inactive). The figures for the nuclei count in experiment [2] and in experiment [3] were 99.8% and 108%, respectively. For the same compound, the fluorescence slope in experiment [4] was -0.385 (inactive). Moreover, in experiment [5], the NADPH fluorescence slope is -5.9e-05 (inactive). Also, the slope in experiment [6] was 0.00348 (inactive).
Turning to `Cc1ccccc1N1C(N)=NC(N)=NC1(C)C`, in experiment [1], the cell count was found to be 635. Also, the inhibition was -9.8% (inactive) in experiment [1], -6.8% (inactive) in experiment [3], 4.23% (inactive) in experiment [7] and 5.9% (inactive) in experiment [8]. Besides, the inhibition of aggregation in experiment [2] was 0.5% (inactive). Further, the results for the nuclei count in experiment [2] and in experiment [3] were 103% and 110%, respectively. Further, the fluorescence slope in experiment [4] was -0.584 (inactive). In addition, the NADPH fluorescence slope in experiment [5] is -1.3e-05 (inactive). Further, the slope in experiment [6] is 0.00605 (inactive).
Turning to `CC1(C)CC(=O)C2=C(C1)OC(N)=C(C#N)C2C1CC=CCC1` (centres undefined), in experiment [1], the cell count amounted to 569. In addition, the inhibition is 2.4% (inactive) in experiment [1], -52% (inactive) in experiment [3], 16% (inactive) in experiment [7] and 22.1% (inactive) in experiment [8]. Besides, the inhibition of aggregation in experiment [2] was 1.3% (inactive). For the same compound, the nuclei count in experiment [2] stood at 119%; in experiment [3] it was 89.2%. The fluorescence slope in experiment [4] was -0.556 (inactive). Besides, the NADPH fluorescence slope in experiment [5] is -1.7e-05 (inactive). The slope in experiment [6] is 0.00554 (inactive).
Consider `COc1ccc(Nc2ncnc3c2cnn3-c2ccccc2)cc1OC`, for which, in experiment [1], the cell count came to 761. In addition, the inhibition was -15.1% (inactive) in experiment [1], -10% (inactive) in experiment [3], -10.2% (inactive) in experiment [7] and -29.8% (inactive) in experiment [8]. Moreover, the inhibition of aggregation in experiment [2] is -26.1% (inactive). The nuclei count in experiment [2] worked out at 84.3%; in experiment [3], 103%. In addition, in experiment [4], the fluorescence slope was -0.366 (inactive). In addition, the NADPH fluorescence slope in experiment [5] is 1.2e-05 (inactive). In addition, the slope in experiment [6] is 0.00554 (inactive).
For `CC(C)(C)c1ccc(C(=O)Nc2cnccn2)cc1`, the cell count in experiment [1] was 351. For the same compound, the inhibition was 1.7% (inactive) in experiment [1], 11.6% (inactive) in experiment [3], -50.1% (inactive) in experiment [7] and -138% (inactive) in experiment [8]. Further, the inhibition of aggregation in experiment [2] is 7.6% (inactive). Moreover, the results for the nuclei count in experiment [2] and in experiment [3] were 100% and 108%, respectively. Further, the fluorescence slope in experiment [4] is -0.379 (inactive). The NADPH fluorescence slope in experiment [5] was -6.5e-05 (inactive). For the same compound, the slope in experiment [6] was 0.0039 (inactive).
As to `O=S(=O)(NCc1ccccc1)c1ccc2c(c1)OCCO2`, the cell count in experiment [1] was 454. Also, the inhibition was -10.7% (inactive) in experiment [1], -117% (inactive) in experiment [3], -0.346% (inactive) in experiment [7] and -1.95% (inactive) in experiment [8]. Also, the inhibition of aggregation in experiment [2] was -10.8% (inactive). In addition, the figures for the nuclei count in experiment [2] and in experiment [3] were 100% and 121%, respectively. For the same compound, the fluorescence slope in experiment [4] was -0.599 (inactive). Further, in experiment [5], the NADPH fluorescence slope was -3.9e-05 (inactive). For the same compound, in experiment [6], the slope was 0.00569 (inactive).
For the compound `CCN(CC)S(=O)(=O)c1cccc(-c2nnc(SCC(N)=O)n2CCc2ccccc2)c1`, the cell count in experiment [1] was determined as 635. In addition, the inhibition in experiment [1] was -4.4% (inactive); in experiment [3] it was -32.3% (inactive); in experiment [7], 7.68% (inactive); in experiment [8] it was 11.1% (inactive). Further, the inhibition of aggregation in experiment [2] is -2.2% (inactive). In addition, the nuclei count was found to be 105% in experiment [2] and 125% in experiment [3]. Besides, the fluorescence slope in experiment [4] was -0.592 (inactive). For the same compound, the NADPH fluorescence slope in experiment [5] is -8.5e-06 (inactive). The slope in experiment [6] was 0.00663 (inactive).
Regarding `COc1ccc2c(c1OC)C(=O)OC2CC(=O)c1ccc(O)cc1` (centres undefined), the cell count in experiment [1] was 556. The inhibition in experiment [1] was -1.1% (inactive); in experiment [3] it was 43.4% (inactive); in experiment [7], 4.78% (inactive); in experiment [8] it was 26.9% (inactive). Further, in experiment [2], the inhibition of aggregation was -3.9% (inactive). Also, the nuclei count was 114% in experiment [2] and 42.6% in experiment [3]. In experiment [4], the fluorescence slope was -0.447 (inactive). For the same compound, the NADPH fluorescence slope in experiment [5] is -4.1e-05 (inactive). The slope in experiment [6] was 0.00258 (inactive).
As for `COc1ccc(-c2nc(CSCC(=O)N3CCN(c4cccc(C)c4)C(C)C3)c(C)o2)cc1OC` (centres undefined), the cell count in experiment [1] came out at 549. Besides, the inhibition in experiment [1] is 2.3% (inactive); in experiment [3], 5.7% (inactive); in experiment [7] it was 4.11% (inactive); in experiment [8], 8.34% (inactive). Also, in experiment [2], the inhibition of aggregation is 11.5% (inactive). The nuclei count in experiment [2] is 92.1%; in experiment [3] it was 83.2%. The fluorescence slope in experiment [4] is -0.429 (inactive). In addition, in experiment [5], the NADPH fluorescence slope was -5.4e-05 (inactive). Moreover, the slope in experiment [6] is 0.00539 (inactive).

(Values after PubChem BioAssay.)
